Experimental data reported in PubChem BioAssay (NCI).
The panel holds about 79,000 compounds, 15% with a hit somewhere; the sample as a whole holds those more often. No stated cut-off is given here; in the data, active means growth inhibition above about 70%; inactive means the rest.

Key:
[1] = NCI Yeast Anticancer Drug Screen. Data for the rad50 strain (AID 155);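 further: 0% = growth of vehicle-only cultures of the same strain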; conditions: S. cerevisiae rad50 strain growth inhibition; at 50.0 µM; hits give high values
Outline: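 Vehicle-treated cultures provide the reference for the growth inhibition reported for compound-exposed, repair-deficient yeast.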

[2] = NCI Yeast Anticancer Drug Screen. Data for the mec2-1 strain (AID 157); conditions: S. cerevisiae mec2-1 strain, at 50.0 µM, hits give high values
Outline: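 Strain: mec2-1 (DNA repair/cell cycle alteration). Compound exposure, then growth measured; inhibition expressed relative to vehicle.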

[3] = NCI Yeast Anticancer Drug Screen. Data for the sgs1 mgt1 strain (AID 161);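 further: 0% = growth of cultures given vehicle only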; conditions: S. cerevisiae sgs1 mgt1 strain, at 50.0 µM, hits give high values
Outline: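 Read-out: growth inhibition vs vehicle controls. Cells: mutant yeast strain deficient in DNA damage repair.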

[4] = NCI Yeast Anticancer Drug Screen. Data for the cln2 rad14 strain (AID 165);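 further: 0% = growth equal to vehicle treated cultures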; conditions: S. cerevisiae cln2 rad14 strain, at 50.0 µM, hits give high values
Outline: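 Compounds are applied to the cln2 rad14 yeast strain, and growth is then compared with that of vehicle-treated cultures to give inhibition.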

[5] = NCI Yeast Anticancer Drug Screen. Data for the bub3 strain (AID 167); conditions: S. cerevisiae bub3 mutant strain, at 50.0 µM, hits give high values
Outline: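 Mutant yeast screening strain plus compound; vehicle-treated cultures serve as the 0% inhibition reference.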

[6] = NCI Yeast Anticancer Drug Screen. Data for the mlh1 rad18 strain (AID 175); conditions: S. cerevisiae mlh1 rad18 strain growth inhibition; at 50.0 µM; hits give high values
Outline: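 Read-out is yeast growth inhibition, calculated against vehicle-only controls. The compound was applied to a strain engineered with DNA damage repair alterations.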

Measured: growth inhibition

OC1CCC2=C(C1)C1CCC2C1 (stereo not given)
inactive: [1] 9.05% | [2] -10.7% | [3] -11.8% | [4] -18.4% | [5] -12% | [6] 15.8%

O=C1OCCCC1(Cc1ccccc1)Cc1ccccc1
inactive: [1] 44.6% | [2] -7.7% | [3] 37.4% | [4] -16.1% | [5] 39.6% | [6] 16.5%

CC(=O)c1ccc(I)cc1
inactive: [1] 5.15% | [2] -11.7% | [3] 24.6% | [4] 13.8% | [5] 14.1% | [6] 18.1%

N#Cc1c(-c2ccccc2)ssc1=S
inactive: [1] 31.4% | [2] 25.1% | [3] 50.4% | [4] -20.8% | [5] 11.8% | [6] 12.6%

CCN(CC)c1ncnc2c1cnn2C
inactive: [1] -14.8% | [2] -14.4% | [3] 8.75% | [4] 11% | [5] -15.9% | [6] -28%

COc1ccc(N=Nc2ccc(OC)cc2C)c(C)c1
inactive: [1] 1.7% | [2] -2.3% | [3] 1.9% | [4] -4.7% | [5] 10% | [6] 7.15%

CC1(C)OC(=O)C=C([O-])O1.CC1(C)OC(=O)C=C([O-])O1.O=c1c(O)c(-c2ccc([O-])cc2[O-])oc2cc(O)cc(O)c12.[Ti+4]
inactive: [1] -45.6% | [2] 9.05% | [3] -29.4% | [4] -7.85% | [5] -4.55% | [6] -16.2%

CCc1c([N+](=O)[O-])c2cc([N+](=O)[O-])ccc2n1C
inactive: [1] 3.35% | [2] 8.85% | [3] -7.65% | [4] -1.65% | [5] 2.8% | [6] 8.75%

O=C1CSC(c2ccc(Br)cc2)N1c1nncs1 (stereo not given)
inactive: [1] -2.75% | [2] 19.6% | [3] 18.2% | [4] -9.95% | [5] 6.6% | [6] 23.3%

CCCCC(O)(CCCC)CC(C)(C)C
inactive: [1] -3.3% | [2] 1.6% | [3] -9% | [4] 18.7% | [5] 2.65% | [6] -1.35%

Cc1cc(=O)[nH]c(NN2C(Cl)C(=O)C2c2ccc([N+](=O)[O-])cc2)n1 (stereo not given)
inactive: [1] 15.8% | [2] -24.2% | [3] 12.7% | [4] 2.7% | [5] 3.85% | [6] -18.8%

Cc1ccc(C)c(NC(=O)C(=O)C2C(=O)C3=C(CC2(C)C)Nc2ccccc2S3)c1 (stereo not given)
inactive: [1] -21.2% | [2] -20.2% | [3] -14.1% | [4] -21.5% | [5] -28.4% | [6] -33%

O=C1C=C2CCCCCCCC(C1)C2 (stereo not given)
inactive: [1] 11.8% | [2] 1.1% | [3] 2.25% | [4] -1.75% | [5] -1.15% | [6] 3.2%

O=C(Nc1cc(Cl)ccc1Cl)C(=O)C(c1cnc2ccccc2n1)[N+](=O)[O-] (stereo not given)
inactive: [1] 12.7% | [2] 6.3% | [3] -23.8% | [4] 36.1% | [5] 34.1% | [6] 13.3%

CCCC(C)C1CCC(=O)CC1 (stereo not given)
inactive: [1] 5.85% | [2] 0.3% | [3] 0.75% | [4] -4.3% | [5] 1.95% | [6] -0.2%

O=c1n(CCCN2CCN(c3cccc(Cl)c3)CC2)nc2ccccn12
inactive: [1] 45.9% | [2] 11.4% | [3] 21.9% | [4] 19.8% | [5] -1.4% | [6] 8.35%

O=C(OCC1OC(n2nc(SCc3ccccc3)c(=S)[nH]c2=O)C(OC(=O)c2ccccc2)C1OC(=O)c1ccccc1)c1ccccc1 (stereo not given)
inactive: [1] 1.05% | [2] 0.35% | [3] 14.2% | [4] -46.9% | [5] -5.7% | [6] 31.8%

CC(=O)Oc1ccc([N+](=O)[O-])cc1
inactive: [1] 16.9% | [2] 12.7% | [3] 27.4% | [4] -17.7% | [5] -1% | [6] 34%

CCCCC/C(=C\c1ccccc1)C1OCC(COC(C)=O)O1 (stereo not given)
inactive: [1] -37.6% | [2] -5.8% | [3] -2.25% | [4] -30.2% | [5] 40.8% | [6] -2.6%

COC(=O)N/N=C(/c1nc2ccc([N+](=O)[O-])cc2[nH]c1=O)C(O)c1ccc(OC)c(OC)c1 (stereo not given)
inactive: [1] -3.3% | [2] 0.35% | [3] -3.05% | [4] 17.7% | [5] 26.5% | [6] 6.2%

CC[C@]12CCCN3CCc4c(n(c5ccccc45)C(=O)C1)[C@@H]32
inactive: [1] -25.9% | [2] -23.2% | [3] -49.1% | [4] 29.4% | [5] -25.6% | [6] 31.1%

CCOC(=O)NC(C(F)(F)F)(C(F)(F)F)P(=O)(OC(C)C)OC(C)C
inactive: [1] -23% | [2] -11.6% | [3] -12.4% | [4] 31.1% | [5] 3.65% | [6] 1.65%

CN(C)CCSc1nc2ccccc2o1
inactive: [1] 12.2% | [2] 20.8% | [3] 27.7% | [4] 21.1% | [5] 16.9% | [6] 32.9%

C=C=CON1CCCCC1
inactive: [1] -16% | [2] 14.9% | [3] -24.9% | [4] -5% | [5] -12.7% | [6] -0.6%

Cc1cc(-c2ccccc2)[nH]c1-c1nccc2ccccc12
inactive: [1] 4.1% | [2] 8% | [3] 0.8% | [4] 24% | [5] -4.5% | [6] 4.7%

Cc1cc2c(cc1Cl)S(=O)(=O)OC(c1ccc([N+](=O)[O-])cc1)=N2
inactive: [1] -3.25% | [2] -4.3% | [3] -0.1% | [4] 0.45% | [5] 19.1% | [6] -10.3%

C=C1C(=O)O[C@@H]2/C=C(/C)[C@@H](OC(C)=O)C[C@@H](O)/C(C)=C\[C@@H](OC(=O)[C@]3(C)O[C@@H]3C)[C@@H]12
inactive: [1] 11.3% | [2] -0.85% | [3] 16.2% | [4] 20.5% | [5] 13.4% | [6] -63.6%

CC(=O)/C(=N/O)C(C)C
inactive: [1] 4.6% | [2] -3.5% | [3] 6.35% | [4] -0.35% | [5] -0.45% | [6] 2.8%

CN(C)C=Nc1ccn(CCO)c(=O)n1
inactive: [1] 21.6% | [2] -16.9% | [3] 23.6% | [4] 19.1% | [5] 21.9% | [6] 33.2%

CC(C)(CO)NC(=O)c1cccs1
inactive: [1] 14.8% | [2] 5.15% | [3] 1.45% | [4] 12.7% | [5] -4.35% | [6] -20%

O=C1NC(Cc2ccc(O)cc2)C(=O)N2CCCC12 (stereo not given)
inactive: [1] 1.25% | [2] -3% | [3] -34.6% | [4] 0.4% | [5] -18.2% | [6] -14.2%

CCC1=C[C@H]2CN(CCc3c([nH]c4ccccc34)[C@@](C(=O)OC)(c3cc4c(cc3OC)N(C)[C@H]3[C@@](O)(C(=O)NC)[C@H](OC(C)=O)[C@]5(CC)C=CCN6CC[C@]43[C@@H]65)C2)C1
inactive: [1] 2.65% | [2] -1.75% | [3] 12.8% | [4] -2.05% | [5] 16.4% | [6] -12.4%

Cn1c(=O)c2c(ncn2CCSS(=O)(=O)O)n(C)c1=O
inactive: [1] -20.7% | [2] -17.1% | [3] 12.2% | [4] -11.9% | [5] -12% | [6] -28.9%

O=C(CN1CCN(c2cccc(Cl)c2)CC1)N1CCc2c([nH]c3ccccc23)C1c1cccnc1 (stereo not given)
inactive: [1] -15.3% | [2] -30.8% | [3] 1.6% | [4] 6% | [5] -2.25% | [6] -16.9%

NCC(=O)Nc1ccc(Cl)cc1C(=O)c1ccc[nH]1
inactive: [1] 1.4% | [2] -16% | [3] -27.6% | [4] -42.4% | [5] -53.5% | [6] 0.85%
